In PubChem BioAssay AID624261 (National Center for Advancing Translational Sciences (NCATS), 2012):
Some of the results follow. Activity calls are given as the source filed them. The call rests on the fitted dose curve.

target: Glutaminase kidney isoform, mitochondrial (Homo sapiens) (UniProt O94925); experiment: qHTS for Inhibitors of Glutaminase (GLS): Hit Confirmation; details: biochemical glutaminase enzyme inhibition assay
Source text: Glutaminase (GLS) catalyzes the hydrolysis of glutamine into glutamate and ammonia. It plays a critical role in glutaminolysis, which is an important energy source for proliferating cells. It was shown that c-Myc, an oncogenic transcription factor known to regulate microRNAs and to stimulate cell proliferation, increases glutamine metabolism by stimulating the expression of GLS via direct suppression of miR23a and miR23b.
GLS is also thought to play a pathogenic role on HAD using a human HIV-1 infected macrophage system. […] GLS inhibition limits glutamate release and provides neuroprotection against HIV-1 infected macrophages.
The overall goal of this project is to identify small molecule inhibitors of GLS through quantitative high throughput screening (qHTS) of the MLSMR. A validated potent and selective inhibitor can be used as a tool molecule to further study the pharmacology of its target as well as explore its potential therapeutic application in cancer and inflammatory neurological disorders, such as HIV1-associated dementia (HAD) and multiple sclerosis. This is the hit confirmation in the primary assay data. […]
Three 3 uL of hKGA is dispensed into black well 1536-well plates in 45 mM KH2PO4 (pH 8.2), 0.02% Tween-20. […] Plate is centrifuged for 25 sec before an initial fluorescence read is obtained on the ViewLux, after 30 min of RT incubation, the final read is taken on the ViewLux.

Chain of Glutaminase kidney isoform, mitochondrial (Homo sapiens) (O94925 whole entry, looked up, canonical isoform): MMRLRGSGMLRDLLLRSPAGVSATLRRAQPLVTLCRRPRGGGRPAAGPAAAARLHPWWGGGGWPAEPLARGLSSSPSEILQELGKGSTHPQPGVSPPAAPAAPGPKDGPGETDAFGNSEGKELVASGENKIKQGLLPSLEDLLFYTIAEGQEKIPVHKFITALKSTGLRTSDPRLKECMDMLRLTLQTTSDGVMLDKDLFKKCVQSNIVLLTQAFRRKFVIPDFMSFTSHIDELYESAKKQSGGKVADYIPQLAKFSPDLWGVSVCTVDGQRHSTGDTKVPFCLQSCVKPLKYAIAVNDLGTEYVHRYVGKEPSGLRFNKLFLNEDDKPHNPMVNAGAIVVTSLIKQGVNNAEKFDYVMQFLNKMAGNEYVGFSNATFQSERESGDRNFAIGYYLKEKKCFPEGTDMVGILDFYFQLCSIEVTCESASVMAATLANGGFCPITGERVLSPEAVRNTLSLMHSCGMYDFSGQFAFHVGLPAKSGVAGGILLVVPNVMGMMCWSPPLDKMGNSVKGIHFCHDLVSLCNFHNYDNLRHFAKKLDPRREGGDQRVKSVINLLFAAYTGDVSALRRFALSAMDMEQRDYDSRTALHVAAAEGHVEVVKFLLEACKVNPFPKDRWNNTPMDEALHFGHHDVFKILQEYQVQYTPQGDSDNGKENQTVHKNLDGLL

| SMILES | Potency |
| --- | --- |
| COc1cc(OC)c(S(=O)(=O)Nc2ccccc2C(=O)O)cc1S(=O)(=O)Nc1ccccc1C(=O)O | 5.8 µM (active) |
